Source: PubChem BioAssay (National Center for Advancing Translational Sciences (NCATS))
ATXN viability – Viability Counterscreen for Primary qHTS for Inhibitors of ATXN expression; S2 cells (HEK-293 line with an ATXN2-luciferase reporter) viability, CellTiter-Fluor protease fluorescence, 24 h; Potency, µM (series often up to 56.7 µM), most hits filed as cytotoxic; hit rate 0.49% among 400,000; AID 651635, 2014; note: potency is the fitted concentration of half-maximal effect; nearly all actives have a fitted effect of over 40% in size
D3 ag – qHTS of D3 Dopamine Receptor Agonist: qHTS; D3R DiscoveRx beta-arrestin cells, luminescence, 90 min; D(3) dopamine receptor (Homo sapiens), P35462; max activation, %; hit rate 0.58% among 410,000; in the data active = max activation above about 30%; note: 0% is about no effect
Target sequence (P35462 whole entry, looked up): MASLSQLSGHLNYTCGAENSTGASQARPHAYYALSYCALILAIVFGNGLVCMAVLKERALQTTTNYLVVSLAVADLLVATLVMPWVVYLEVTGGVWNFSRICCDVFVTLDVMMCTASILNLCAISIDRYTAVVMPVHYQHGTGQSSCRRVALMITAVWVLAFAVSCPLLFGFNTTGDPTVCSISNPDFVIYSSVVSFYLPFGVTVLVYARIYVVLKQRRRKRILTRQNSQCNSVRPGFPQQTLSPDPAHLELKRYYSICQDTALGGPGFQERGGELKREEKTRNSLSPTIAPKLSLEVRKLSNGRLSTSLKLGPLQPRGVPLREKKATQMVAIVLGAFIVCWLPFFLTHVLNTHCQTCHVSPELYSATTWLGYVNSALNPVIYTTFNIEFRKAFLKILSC
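Agonist-mode cell screen: cells plated at 1500/well and incubated overnight at 37 °C, then exposed to library compounds for 90 min at 37 °C. Detection reagent was added for 30–60 min at room temperature, and luminescence was read.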
TGFb inhibitor – qHTS for Inhibitors of TGF-b; HepG2 CAGA-GFP TGF-b/SMAD3 reporter, GFP fluorescence, 18 h; TGF-beta stimulated, 500 pg/mL final; Potency, µM (titrated, usually from 46.1 µM), without a hit: at the top dose activity, negative = inhibition, hits mostly inhibitors; hit rate 1.2% among 410,000; note: potency is the fitted concentration of half-maximal effect; % is set by controls: 0 for no effect and ±100 for the full control effect; nearly all actives have a fitted effect of over 65% in size
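Inhibition of TGF-beta-driven CAGA-GFP reporter expression in HEPG2 cells is measured by cellular GFP fluorescence after 18 h stimulation with 500 pg/mL recombinant TGF-beta in 1% FBS medium at 37 degrees C.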
HepG2 viability – qHTS for Inhibitors of TGF-b: Cytotox Counterscreen; Potency, µM (top dose mostly 46.1 µM), inactives show at the highest dose activity change, negative = cytotoxicity, actives largely listed as cytotoxic; HepG2 CAGA-GFP viability, ATP luminescence, 18 h; AID 588856, 2011; hit rate 0.76% among 410,000; note: potency is the fitted concentration of half-maximal effect
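HepG2 CAGA-GFP cells (1000/well, DMEM with 1% FBS) received compound, then TGF-beta at 500 pg/mL final, and were incubated 18 hours at 37 degrees C. Viability was read by CellTiter-Glo luminescence. Media-only wells were set as complete cell-killing and DMSO as no toxicity.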
D3 antag – qHTS of D3 Dopamine Receptor Antagonist: qHTS. D3R cells, DiscoveRx beta-arrestin luminescence, antagonist mode; stronger effect = lower value. max response, negative = inhibition, %. hit rate 2.5% among 360,000. AID 652054, 2013; in the data active = max response below about -50%; inconclusive = no clear call, values can overlap the other calls; note: % is set by controls: 0 for no effect and ±100 for the full control effect
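Cells expressing the human receptor were seeded at 1500 cells/well, incubated overnight at 37 degrees C in 5% CO2, then exposed to library compounds with dopamine controls for 90 minutes at 37 degrees C before luminescent detection.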
ATXN2 expr inh – Primary qHTS for Inhibitors of ATXN expression; HEK-293 ATXN2-luciferase reporter, luminescence, 24 h; Potency, µM (doses to about 57 µM), for the others: at the top dose activity change, negative = inhibition, hits mostly inhibitors; hit rate 0.72% among 360,000; note: potency is the fitted concentration of half-maximal effect; % is set by controls: 0 for no effect and ±100 for the full control effect; nearly all actives have a fitted effect of over 55% in size
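qHTS (up to 57 uM final) was run with 24 h compound exposure of reporter cells at 37 °C. Each well was multiplexed: SteadyGlo luminescence measured ATXN2-luciferase expression after a fluorogenic Gly-Phe-AFC viability readout (25 uM final).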
* marks the source's active call; other numbers are inactive results. This is a sample that favours compounds with a hit; in the whole collection about 4.8% have one here. Unless noted, calls come from the whole dose curve; as a rule, active = well fitted curve in the direction sought with a large enough effect; inconclusive = small, poorly fitted or top-dose-only effect, or another doubt; inactive = no such curve, though single readings can be large; an effect the other way counts as inactive or inconclusive.

`CCCc1nnc(NC(=O)c2nc(S(=O)(=O)Cc3ccc(C)cc3)ncc2Cl)s1` gave D3 ag -11, TGFb inhibitor inconclusive, HepG2 viability -111%, D3 antag -65* and ATXN2 expr inh inconclusive.
For CCC(=S)/C=C1\Sc2ccccc2N1CCCS(=O)(=O)O the results were ATXN viability inconclusive, D3 ag 7, TGFb inhibitor 0%, HepG2 viability -23%, D3 antag -63* and ATXN2 expr inh -1%.
For CCOc1ccc2ncc3c(-c4ccccc4)nn(CC(=O)Nc4cccc(F)c4)c3c2c1 the results were ATXN viability inactive, D3 ag 3, TGFb inhibitor 1%, HepG2 viability 3% and ATXN2 expr inh -7%.
Screening O=C(c1cccc(C(F)(F)F)c1)C1CCCN(Cc2cccn2-c2ncccn2)C1 (configuration not stated) returned ATXN viability inactive, D3 ag -17, TGFb inhibitor inconclusive, HepG2 viability -40%, D3 antag -54* and ATXN2 expr inh inconclusive.
For CCOc1ccccc1CNC(=O)c1cc(-c2ccc(Cl)s2)nc2ccccc12 the results were ATXN viability inactive, D3 ag 7, TGFb inhibitor -18%, HepG2 viability 5% and ATXN2 expr inh 13%.
CCN1C(=O)CC(c2ccccc2)N(C2CCCC2)c2nc(Nc3ccc(C(=O)NC4CCN(C)CC4)cc3OC)ncc21 (configuration not stated) was read as D3 ag 2, TGFb inhibitor inconclusive, HepG2 viability 13µM*, D3 antag 3 and ATXN2 expr inh inconclusive.
For Cc1cccc(N2C(=O)N(c3ccccc3C)C3CS(=O)(=O)CC32)c1 (configuration not stated) the results were ATXN viability inactive, D3 ag -9, TGFb inhibitor 37%, HepG2 viability 23%, D3 antag -53* and ATXN2 expr inh 13%.
`Fc1ccc(CN2CCSCC2)cc1Br` gave ATXN viability inactive, D3 ag -35, TGFb inhibitor -1%, HepG2 viability 7%, D3 antag -61* and ATXN2 expr inh -3%.
`COc1ccc(-n2c(CNC(=O)c3cccc(OC)c3OC)nnc2SC)cc1` gave ATXN viability inactive.
COC(c1ccccc1)c1nnc(CCC(=O)N2CCCCCCC2)o1 (configuration not stated) was read as ATXN viability inactive, D3 ag 12, TGFb inhibitor -15%, HepG2 viability -27%, D3 antag -16 and ATXN2 expr inh 0%.
Screening O=C1NC[C@H](Cc2ccc(O)cc2)N(C[C@@H]2CCCN2C[C@H](Cc2ccccc2)N2C[C@H](Cc3ccc(O)cc3)N(CC3CCCCC3)C(=O)C2=O)C1=O returned ATXN viability inactive, D3 ag -12, D3 antag -12 and ATXN2 expr inh 20%.
`CN1C(=O)c2ccccc2Sc2ccc(NC(=O)NCc3cccc(Cl)c3)cc21` gave D3 ag -16, TGFb inhibitor 10µM* and HepG2 viability -57%.
Screening Cc1ccc(NC(=O)Nc2cn(CC(C)C)c(=O)c3ccccc23)cc1N(C)C returned ATXN viability inactive, D3 ag -6, TGFb inhibitor 3%, HepG2 viability -10% and ATXN2 expr inh -3%.
For COc1cccc(CN2C(=O)NC(C)(C3CCN(Cc4cnn(C)c4C)CC3)C2=O)c1OC (configuration not stated) the results were ATXN viability inactive.
